Screening results: PubChem, Sanford-Burnham Center for Chemical Genomics
CYP2C19 activ: increases human CYP2C19 enzyme activity. recombinant CYP2C19, luciferin-H EGE luminescence; active compounds read high; 0 = fully inhibited enzyme, 1 = untreated enzyme. activation factor at 5 µM. P33261. 96,000 tested, under 10 active;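 active means activation factor of at least 2 at 5 µM in the primary screen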;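 further: 0 = wells with 2.5 mM tranylcypromine and 1 = vehicle-only wells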
Target sequence (P33261 whole entry, looked up): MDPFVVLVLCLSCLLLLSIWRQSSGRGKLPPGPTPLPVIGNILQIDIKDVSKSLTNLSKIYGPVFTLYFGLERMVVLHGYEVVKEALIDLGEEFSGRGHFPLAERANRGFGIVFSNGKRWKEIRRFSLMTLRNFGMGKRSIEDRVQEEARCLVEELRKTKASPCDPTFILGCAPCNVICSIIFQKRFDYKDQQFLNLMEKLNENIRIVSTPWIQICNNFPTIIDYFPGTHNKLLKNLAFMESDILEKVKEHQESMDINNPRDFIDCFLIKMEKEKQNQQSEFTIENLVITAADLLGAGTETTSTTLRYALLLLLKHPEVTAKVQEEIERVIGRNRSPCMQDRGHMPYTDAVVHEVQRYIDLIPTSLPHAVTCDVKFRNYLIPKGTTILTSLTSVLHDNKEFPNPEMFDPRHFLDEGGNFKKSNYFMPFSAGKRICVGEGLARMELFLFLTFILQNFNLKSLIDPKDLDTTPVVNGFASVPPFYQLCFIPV
CYP2C19 inh: inhibitors of human CYP2C19 | AID 778 | CYP2C19 Supersomes, luciferin-H EGE luminescence, 30 min | inhibition, % at 5 µM | 96,000 tested, 21% active | P33261;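 active means CYP2C19 inhibition above a set limit at 5 µM in the primary screen, cut at about 50% in these data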;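 further: plate controls were negative control wells for no effect and 2.5 mM tranylcypromine positive control for full effect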
CYP2C9 inh: human CYP2C9 inhibition; inhibition, % at 5 µM; 96,000 tested, 20% active; CYP2C9 Supersomes, luciferin-H conversion, luminescence;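 active means blocking of liver enzyme CYP2C9 beyond about 50% at 5 µM, limit read from the data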
PLAP act: activates human placental alkaline phosphatase; activation fold at 20 µM; purified PLAP enzyme, luminescent substrate read-out; active compounds read high; AID 696; 96,000 tested, 1.2% active; P05187; in the data active means activation fold above about 2
CYP2C9 activ: increases human cytochrome P450 2C9 activity | P11712 | recombinant CYP2C9, luciferin-H conversion, luminescence; active compounds read high; factor 1 = untreated enzyme, 0 = blocked | activation factor at 5 µM | 96,000 tested, 1.4% active;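 active means activation factor of 2 or more for CYP2C9 at a 5 µM dose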;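 further: 0 = sulfaphenazole-blocked wells and 1 = vehicle-only wells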
Active calls of the source: *; / = no result shown. Shown are actives, neighbours in structure and some others; about 31% of the full set was active somewhere.

SMILES	CYP2C19 activ	CYP2C19 inh	CYP2C9 inh	PLAP act	CYP2C9 activ
COc1ccccc1N(C)S(=O)(=O)c1ccc(C(=O)NCC(C)C)cc1	0.5	52*	83*	1.6	0.2
COC(=O)c1ccc(CSc2nnc(-c3c[nH]c4ccccc34)n2C)o1	0.1	93*	78*	1.2	0.2
CCCOc1nc2c(c(=O)n(C)c(=O)n2C)n1CC	0.9	8	-3	1	1
CCOC(=O)C(C)n1cnc2c(nnn2Cc2ccc(Cl)cc2)c1=O (configuration not stated)	0.8	21	-147	0.8	2.5*
Cc1cc(Cl)c(S(=O)(=O)N2CCN(c3ccc(F)cc3)CC2)cc1OCC(N)=O	1	0	13	0.9	0.9
CCOc1ccc(N2CSC3=C(C#N)C(c4ccco4)CC(=O)N3C2)cc1 (configuration not stated)	0.9	7	33	1.4	0.7
COc1ccc(C(=O)Nc2nncs2)cc1S(=O)(=O)N1CC(c2ccccc2)CC1=O (configuration not stated)	1	0	84*	1.1	0.2
Cc1csc(-c2cnn(-c3ccccc3)c2NC(=O)c2cccc(C(F)(F)F)c2)n1	0.8	22	48	1.1	0.5
Cn1c(=O)[nH]c(=O)c2c1nc(N1CCCC1)n2CC(O)COc1ccccc1 (configuration not stated)	1.2	-17	-14	1	1.1
COc1ccc2oc(=O)c(-c3nc(C)cs3)cc2c1	0.2	77*	55*	0.9	0.5
COc1ccc(C)cc1NC(=O)c1cnc2sccn2c1=O	1	4	-9	0.9	1.1
COc1cccc(N(C(=O)Cn2nnc3ccccc32)C(C(=O)NCc2ccco2)c2cccnc2)c1 (configuration not stated)	0.2	79*	32	1.4	0.7
Cc1cc2ncn(C(=O)N3CCCCC3)c2cc1C	0.2	82*	6	1	0.9
Cc1c(C(=O)NCc2ccc3c(c2)OCO3)sc2nc(-c3ccc(F)cc3)cn12	1.1	-7	-5	1	1
CCCCN(C)CCNC(=O)Cn1ncc2c(=O)oc3ccc(C)cc3c21	1	-4	-2	1	1
COc1ccc(S(=O)(=O)N(CCc2ccccc2)CC(=O)O)cc1C	0.4	62*	73*	1.8	0.3
CCCCC(=O)Nc1ccc(C(=O)OC2CCCCC2)cc1	0.3	74*	91*	1.1	0.1
O=C(c1ccc(-c2ccccc2)cc1)N1CCN(c2ncccn2)CC1	0.6	44	64*	1.3	0.4
N#CC1=C2SCC(O)(c3ccccc3)N2C(=O)CC1c1ccccc1F (configuration not stated)	0	100*	99*	1.4	0
CCC(Sc1nc2n[nH]c(C)c2c(=N)n1-c1cccc(Cl)c1C)C(=O)N(CC)CC (configuration not stated)	1	4	59*	1.3	0.4
CC(O)CCC(=O)NCCNC(=O)CCC(C)O (configuration not stated)	1.2	-18	-15	1	1.1
Cc1ccc(S(=O)(=O)NNC(=O)CCC(=O)Nc2ccccc2)cc1	1	-3	4	1.1	1
COC(=O)C1=NN(c2ccccc2)C2(S1)S/C(=C\c1ccccc1)C(=O)N2c1ccccc1 (configuration not stated)	0.1	88*	54*	1.4	0.5
CSC1=NCCN1C(=O)c1c(F)cccc1F	0.9	11	10	0.9	0.9
Cc1occc1-c1nnc(SCC(=O)N(C)C)o1	0.9	8	9	0.9	0.9
SMILES	CYP2C19 activ	CYP2C19 inh	CYP2C9 inh	PLAP act	CYP2C9 activ
CC(C)OC(=O)CC(=O)CSc1nc2c(cc1C#N)CCCCC2	0.3	73*	87*	1	0.1
Cc1ccc(S(=O)(=O)CC(=O)c2ccccc2)cc1	0.6	37	-187	1.1	2.9*
O=C(NCc1ccc(F)cc1)c1noc2c1CCCC2	0.8	18	15	1	0.9
O=C1c2ccccc2C(=O)N1CC1c2ccccc2CCN1C(=O)C1CCCCC1 (configuration not stated)	0.3	73*	27	1.4	0.7
COc1ccc(F)c(C2C(C#N)=C(N)Oc3n[nH]c(C(C)(C)C)c32)c1 (configuration not stated)	0.3	70*	42	1	0.6
COc1ccccc1C(=O)NCC1CCN(c2ccc(S(=O)(=O)N3CCOCC3)cc2)CC1	0.4	58*	36	1.6	0.6
Cc1ccc(N2C(=O)[C@@H]3[C@H](C2=O)C2c4ccccc4C=CN2[C@@H]3C(=O)c2ccco2)cc1 (some centres not stated)	0.9	11	34	1.3	0.7
Cc1c(N=C2SCC(=O)N2c2c(C)n(C)n(-c3ccccc3)c2=O)c(=O)n(-c2ccccc2)n1C	1	4	-1	1.2	1
CC1CCCN(S(=O)(=O)c2ccc(NC(=O)Cn3nnc(-c4ccccc4F)n3)cc2)C1 (configuration not stated)	0.4	62*	99*	0.8	0
Cc1nc(CC(=O)Nc2nc(-c3ccccc3)cs2)cs1	0.5	52*	33	0.9	0.7
CSCCC(NC(=O)OC(C)(C)C)C(=O)NC(CC(C)C)C(N)=O (configuration not stated)	1	5	1	0.9	1
COc1cc(/C=C/C(=O)NCc2cccnc2)cc(OC)c1OC	0.9	14	-1	1	1
CCN(Cc1ccncc1)C(=O)c1cccs1	0.5	49	36	0.9	0.6
COc1ccccc1/C=C/CN1CCN(c2ccccc2)CC1	0.2	82*	-16	1.6	1.2
FC(F)(F)c1cccnc1N1CCN(c2ncnc3nc[nH]c23)CC1	0.2	83*	38	1.5	0.6
CCOc1ccccc1C1C(C(=O)Nc2ccccc2OC)=C(C)Nc2nnnn21 (configuration not stated)	0.1	88*	52*	0.9	0.5
COc1cc2cc(C(N)=O)c(N)nc2cc1OC	1.1	-11	-4	1.1	1
CCCCC(c1nnnn1CC1CCCO1)N1CCN(c2cc(Cl)ccc2C)CC1 (configuration not stated)	0	96*	90*	1.5	0.1
Clc1ccc(-c2nc3ccccc3n2OCc2ccccc2)cc1	1	-3	-5	1	1.1
O=C(c1ccccc1)c1ccccc1N/C=C/c1nnnn1-c1ccccc1	0.3	73*	46	1	0.5
N#Cc1nc(COc2ccccc2)oc1N1CCN(c2cccc(Cl)c2)CC1	0.6	38	80*	0.9	0.2
COc1ccc(OC)c(-c2cc(C3CCN(c4ncccc4[N+](=O)[O-])CC3)[nH]n2)c1	0.8	22	49	1.3	0.5
CC(=O)Nc1ccccc1C(=O)N1CCc2ccccc21	0.8	16	-18	1.1	1.2
CC1(c2cc([N+](=O)[O-])cc([N+](=O)[O-])c2)CC(C)(C)N(C(=O)c2ccccc2)c2ccccc21 (configuration not stated)	1.1	-8	10	1	0.9
Cn1c(=O)cc(OCCCC(=O)NC2CCCC2)c2ccccc21	0.9	10	-12	1.1	1.1
CCn1c(C(=O)Nc2ccsc2C(=O)OC)cc2sc(Cl)cc21	0.9	6	20	1	0.8
